Assay outcomes (PubChem)
Gal4-VP16 FLuc: inhibits Gal4-VP16 luciferase reporter, ROR gamma counter-screen | hit rate 3.5% among 310,000 | AID 2546 | Potency, µM (highest dose often 53.6 µM), without a hit: at the highest dose activity, negative = inhibition, usual class: inhibitors | Drosophila S2 Gal4-VP16 UAS-luciferase, luminescence, 20 h;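 also: Gal4-VP16 expression switched on by copper sulfate through the metallothionein promoter; nearly all actives have a fitted effect of over 50% in size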
KinaseGlo FLuc: Kinase-Glo luciferase inhibition (counter-screen); Q27757; Kinase-Glo luciferase, ATP luminescence, 8 min; Potency, µM (highest dose often 38.3 µM), for the others: at the top dose activity change, negative = inhibition, most hits filed as inhibitors; hit rate 0.28% among 200,000; AID 1379; also: nearly all actives have a fitted effect of over 60% in size
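Inhibition of Kinase-Glo luciferase light generation was assessed at 10 uM ATP in pH 7.2 imidazole buffer, with luminescence measured after eight minutes at ambient temperature.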
RORgamma inh: ROR gamma (mouse) transcription inhibition | P51450 | Drosophila S2 Gal4-RORgamma UAS-luciferase reporter, 20 h | Potency, µM (top dose mostly 53.6 µM), for the others: top-dose activity change, negative = inhibition, most hits filed as inhibitors | hit rate 5.4% among 310,000; also: nearly all actives have a fitted effect of over 60% in size
Target sequence (P51450 whole entry, looked up, the tested form may be a part): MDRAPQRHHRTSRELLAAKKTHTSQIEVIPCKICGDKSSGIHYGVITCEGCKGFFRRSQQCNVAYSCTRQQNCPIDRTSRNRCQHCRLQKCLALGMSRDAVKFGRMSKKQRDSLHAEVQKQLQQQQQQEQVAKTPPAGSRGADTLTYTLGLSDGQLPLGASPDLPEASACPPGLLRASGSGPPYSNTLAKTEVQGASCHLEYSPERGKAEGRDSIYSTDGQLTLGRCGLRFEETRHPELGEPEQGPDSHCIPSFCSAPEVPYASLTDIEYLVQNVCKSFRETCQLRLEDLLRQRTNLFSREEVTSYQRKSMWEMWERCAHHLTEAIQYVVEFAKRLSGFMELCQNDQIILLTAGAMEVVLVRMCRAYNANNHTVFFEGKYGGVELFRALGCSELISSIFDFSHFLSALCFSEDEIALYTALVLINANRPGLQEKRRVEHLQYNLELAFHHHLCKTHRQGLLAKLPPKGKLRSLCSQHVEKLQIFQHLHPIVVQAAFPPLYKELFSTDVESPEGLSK
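A Gal4/UAS one-hybrid system in insect cells: metallothionein-promoter Gal4–ROR gamma fusion plus Photinus luciferase reporter. Copper sulfate 700 uM final, 20 hr ambient incubation, luminescent detection after 10 min with reagent.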
* marks the source's active call; other numbers are inactive results; [ ] = remark or other dose. This is a sample that favours compounds with a hit; in the whole collection about 6.4% have one here. Calls follow the shape of the dose curve; as a rule, active = well fitted curve in the direction sought with a large enough effect; inconclusive = small, poorly fitted or top-dose-only effect, or another doubt; inactive = no such curve, though single readings can be large; an effect the other way counts as inactive or inconclusive. % is scaled to controls: 0 for no effect and ±100 for the full control effect; potency is read from the fitted curve at half-maximal effect.

COC(=O)c1cc(C(=O)Nc2nnc(CC(C)C)s2)cc([N+](=O)[O-])c1 was read as Gal4-VP16 FLuc 22.4µM*, KinaseGlo FLuc -1.9% and RORgamma inh 12.6µM*.
Screening NC(=S)NCCCC(N)C(=O)O (configuration not stated) returned KinaseGlo FLuc -2.2%.
COc1ccc(O)c(-c2cc(-c3cccs3)[nH]n2)c1 was read as Gal4-VP16 FLuc inconclusive, KinaseGlo FLuc -0.9% and RORgamma inh 3.98µM*.
`Cc1cc(C)c2ccc(NN)nc2c1O` gave Gal4-VP16 FLuc 10µM*, KinaseGlo FLuc -4.5% and RORgamma inh 6.31µM*.
Screening Cc1onc(-c2ccccc2Cl)c1C(=O)Nc1nnc(-c2ccc(Br)cc2)s1 returned Gal4-VP16 FLuc 22.4µM*, KinaseGlo FLuc 0.6% and RORgamma inh 10µM*.
COC(=O)c1ccccc1NC(=S)NC(C)=O was read as Gal4-VP16 FLuc 21.8%, KinaseGlo FLuc 5.2% and RORgamma inh inconclusive.
Screening COc1cccc(OC)c1C(=O)NC(=S)N1CCOCC1 returned Gal4-VP16 FLuc 4.3%, KinaseGlo FLuc -2.4% and RORgamma inh -1.2%.
`Cn1cc(/C=C2\SC(=O)NC2=S)c2ccccc21` gave Gal4-VP16 FLuc 6.31µM*, KinaseGlo FLuc -4.8% and RORgamma inh 2.51µM*.
`CC(C)CN1CCNC(=O)C1CC(=O)NCCCN1CCCc2ccccc21` (configuration not stated) gave Gal4-VP16 FLuc -12.7%, KinaseGlo FLuc -3.5% and RORgamma inh 2.7%.
O=[N+]([O-])c1ccc(Cl)cc1Sc1cccc2cccnc12 was read as Gal4-VP16 FLuc -7.6%, KinaseGlo FLuc 7.6% and RORgamma inh -1.1%.
Screening O=S(=O)(NCCC(c1ccc(F)cc1)c1ccco1)c1ccccc1 (configuration not stated) returned Gal4-VP16 FLuc inconclusive, KinaseGlo FLuc 0.1% and RORgamma inh 131.8%.
CCCCC[C@H](O)/C=C/[C@H]1OC(O)C[C@H](O)[C@@H]1C/C=C\CC(=O)O (some centres not stated) was read as Gal4-VP16 FLuc -0.3%, KinaseGlo FLuc 3.3% and RORgamma inh 8.9%.
For CCCn1c(C)nc2c(NCCN3CCCC3)nc(C)nc21 the results were Gal4-VP16 FLuc -1.4%, KinaseGlo FLuc -2.7% and RORgamma inh 5.4%.
Screening CCc1nc(C)cn1S(=O)(=O)c1ccc(Br)cc1 returned Gal4-VP16 FLuc 9.5% and RORgamma inh inconclusive.
For Cc1cc(C(=O)CSc2nnc(-c3ccccc3)n2-c2ccccc2)c(C)n1-c1ncn[nH]1 the results were Gal4-VP16 FLuc 1.2%, KinaseGlo FLuc -4.0% and RORgamma inh -8.8%.
`COC(=O)C1=C(C(=O)OC)[C@@H]2N(Cc3ccccc3)c3ccccc3[C@@]23C[C@@H](C(=O)OC)N(C(=O)c2cccs2)C3=N1` gave Gal4-VP16 FLuc 17.8µM*, KinaseGlo FLuc -0.4%[7.66 µM] and RORgamma inh inconclusive.
For CC1=NN(C(=O)Cn2nc([N+](=O)[O-])cc2C)C(O)(C(F)(F)F)C1 (configuration not stated) the results were Gal4-VP16 FLuc inconclusive, KinaseGlo FLuc 1.2% and RORgamma inh 10µM*.
For Cc1cccn2c(CN[C@H]3CCCCNC3=O)c(C(=O)N3CCOCC3)nc12 the results were Gal4-VP16 FLuc -5.3% and RORgamma inh 0.0%.
Screening COc1ccc(C/C(N)=N/OC(=O)c2cccs2)cc1 returned Gal4-VP16 FLuc inconclusive, KinaseGlo FLuc 1.0% and RORgamma inh -7.3%.
`CCCCc1ccc(NC(=S)NCCc2ccc(S(N)(=O)=O)cc2)cc1` gave Gal4-VP16 FLuc 8.91µM*, KinaseGlo FLuc -0.8% and RORgamma inh inconclusive.
`CSc1ccc(Cl)c(C(=O)NCCCn2ccnc2)c1` gave Gal4-VP16 FLuc 2.1% and RORgamma inh 20.7%.
O=C(CNc1cc(S(=O)(=O)N2CCOCC2)ccc1NCC1CCCO1)Nc1ccc(F)c(F)c1 (configuration not stated) was read as Gal4-VP16 FLuc -5.4% and RORgamma inh inconclusive.
`CCOc1ccc(C(=O)NCCC(=O)N2CCC3(CC2)NCCc2[nH]cnc23)cc1OCC` gave Gal4-VP16 FLuc 4.6% and RORgamma inh 3.5%.
CCOC(=O)C1=C(C)NC(=S)N(C=O)C1c1ccccc1 (configuration not stated) was read as Gal4-VP16 FLuc inconclusive, KinaseGlo FLuc 3.1% and RORgamma inh 11.2µM*.
For Cc1cc(/C=N\NC(=O)CC(=O)NC2CCCCC2)c(C)n1-c1ccc(Cl)cc1 the results were Gal4-VP16 FLuc -2.4%[0.365 µM], KinaseGlo FLuc 4.9% and RORgamma inh 24.6%.
`COC(=O)c1cnn(-c2ccc(Cl)cc2)c1/C=N/NC(N)=S` gave Gal4-VP16 FLuc inconclusive and RORgamma inh -38.4%.
Cc1cccc(C)c1NC(=O)C(C)Sc1n[nH]c(-c2ccncc2)n1 (configuration not stated) was read as Gal4-VP16 FLuc -5.2% and RORgamma inh inconclusive.
CC(C)N1CCc2c(sc(NC(=O)c3ccc([N+](=O)[O-])o3)c2C(N)=O)C1 was read as Gal4-VP16 FLuc inconclusive and RORgamma inh 7.08µM*.
`CCOC(=O)c1sc2nc(CSc3ccccc3)nc(NCCN(C)C)c2c1C` gave Gal4-VP16 FLuc -0.7%, KinaseGlo FLuc 0.3% and RORgamma inh -20.6%.
Screening COc1ccc(/C=N/Nc2nc(N3CCCC3)nc(N3CCCC3)n2)cc1 returned Gal4-VP16 FLuc inconclusive, KinaseGlo FLuc -1.3% and RORgamma inh 5.01µM*.
Screening CCCCc1ccc(-n2c(Cc3cccs3)n[nH]c2=S)cc1 returned Gal4-VP16 FLuc inconclusive, KinaseGlo FLuc 1.7% and RORgamma inh 1.41µM*.
`CC(=O)NC(NC(=S)Nc1ccc(C)cc1C)C(Cl)(Cl)Cl` (configuration not stated) gave Gal4-VP16 FLuc -9.6% and RORgamma inh -11.0%.
For CC(C)(C)c1ccc(OCC(=O)Nc2ccc3c4c(cccc24)C(=O)NC3=O)cc1 the results were Gal4-VP16 FLuc -12.4%, KinaseGlo FLuc -4.1% and RORgamma inh -38.3%.
N#C/C(=C\c1cccs1)C(=O)Nc1nccs1 was read as Gal4-VP16 FLuc inconclusive, KinaseGlo FLuc -8.6% and RORgamma inh 7.08µM*.
O=[N+]([O-])c1cccc2c3c([nH]c12)CCCC3 was read as Gal4-VP16 FLuc -6.7% and RORgamma inh 27.0%.
`Cc1ccc(-n2cccn2)c([C@@H]2C[C@H]3CN(C)C(=O)[C@]34CCCN24)c1` gave Gal4-VP16 FLuc 5.5% and RORgamma inh 26.3%.
`COc1cc(NC(=O)Cc2nn(C)c(=O)c3ccccc23)cc(OC)c1` gave Gal4-VP16 FLuc inconclusive, KinaseGlo FLuc 5.3% and RORgamma inh inconclusive.
`O=C1CC[C@@H](C(=O)N[C@@H](Cc2cnc[nH]2)C(=O)N[C@@H](Cc2c[nH]c3ccccc23)C(=O)N[C@@H](CO)C(=O)N[C@@H](Cc2ccc(O)cc2)C(=O)O)N1` gave Gal4-VP16 FLuc -5.0% and RORgamma inh -13.1%.
Screening Cc1ccc(Nc2nnc(SCC(=O)c3ccc(O)cc3O)s2)cc1 returned Gal4-VP16 FLuc -2.3% and RORgamma inh -18.3%.
Screening CCN1C(=O)C(CC(=O)Nc2ccc(OC)cc2)N(Cc2ccc3c(c2)OCO3)C1=S (configuration not stated) returned Gal4-VP16 FLuc 4.4%, KinaseGlo FLuc -0.5% and RORgamma inh -5.2%[10 µM].
For COCCCN1C(=O)CS/C1=N\S(=O)(=O)c1ccccc1 the results were Gal4-VP16 FLuc -0.6% and RORgamma inh 19.9%.
